# Screening data (PubChem)
# BRCA1 expr act: activators of BRCA1 expression | Potency, µM (doses to about 46.1 µM), for the others: top-dose activation, usual class: activators | MCF7-BRCA1-FFLuc reporter, luminescence, 48 h; response scale: scaled: vehicle 0%, 10 µM genistein 100% | 380,000 compounds, 1.1% hits | AID 624202; further: potency means the concentration at half of the fitted maximal effect; nearly all actives have a fitted effect of over 80% in size
#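 Quantitative HTS in MCF7 cells stably reporting BRCA1 expression via firefly luciferase. Compound treatment lasts 48 h at 37 °C in phenol-red free MEM. Activation is expressed relative to genistein at 10 microM and DMSO.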
# Giardia killer: kills Giardia lamblia; AID 540267; activity change, % at 7.66 µM, hits read low; 340,000 compounds, 0.15% hits; Giardia lamblia trophozoite viability; in the data active means activity change below about -80%; inconclusive means between about -30% and that limit;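 further: parasites exposed to compound for two days anaerobically before the ATP read; on the % scale 0 is the no-effect control and ±100 the full control effect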
#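 Each well holds 100 Giardia trophozoites and compound. After two days (48 hrs) at 37 deg C in anaerobic conditions, ATP is quantified by luminescence.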
# RORg inh: ROR gamma (mouse) transcription inhibition; P51450; Potency, µM (titrated, usually from 53.6 µM), inactives show top-dose activity change, negative = inhibition, actives largely listed as inhibitors; 310,000 compounds, 5.4% hits; Drosophila S2 Gal4-RORgamma UAS-luciferase reporter, 20 h; further: potency means the concentration at half of the fitted maximal effect; on the % scale 0 is the no-effect control and ±100 the full control effect; nearly all actives have a fitted effect of over 60% in size
# Target sequence (P51450 whole entry, looked up, the tested form may be a part): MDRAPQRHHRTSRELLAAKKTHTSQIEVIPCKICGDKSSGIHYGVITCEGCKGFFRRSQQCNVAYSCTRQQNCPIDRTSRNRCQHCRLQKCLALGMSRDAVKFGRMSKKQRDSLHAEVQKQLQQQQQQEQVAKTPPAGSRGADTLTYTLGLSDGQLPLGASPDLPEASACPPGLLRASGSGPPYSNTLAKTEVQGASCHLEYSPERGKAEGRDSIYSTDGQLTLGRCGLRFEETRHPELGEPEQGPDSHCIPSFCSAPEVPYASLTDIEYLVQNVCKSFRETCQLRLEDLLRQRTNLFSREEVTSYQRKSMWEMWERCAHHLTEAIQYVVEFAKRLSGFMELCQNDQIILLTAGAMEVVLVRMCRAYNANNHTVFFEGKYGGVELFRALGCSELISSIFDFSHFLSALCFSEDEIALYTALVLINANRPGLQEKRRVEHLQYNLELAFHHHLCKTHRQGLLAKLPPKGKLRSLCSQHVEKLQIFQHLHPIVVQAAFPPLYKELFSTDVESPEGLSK
#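 Compounds are pin-transferred onto Drosophila Schneider cells expressing a copper-inducible Gal4–ROR gamma transactivation domain fusion. After 1 hr, copper sulfate is added to 700 uM final; luciferase is read 20 hr later.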
# p53 reactivation: mutant p53 re-activation in reporter cells. H1299 p53-A138V BP100-luciferase reporter, luminescence, 24 h. Potency, µM (series often up to 92.2 µM), inactives show at the top dose activity change, positive = activation, hits mostly activators. 320,000 compounds, 0.063% hits; further: potency means the concentration at half of the fitted maximal effect; % of control where 0% means no effect; nearly all actives have a fitted effect of over 45% in size
#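 H1299 (p53-null), stable ts p53-A138V + BP100-Luc; 1000 cells/well, Opti-MEM/10% FBS; cpd 4 pt, 1:5; 24 h, 37 deg C, 5% CO2; detection reagent 10 min RT; luminescence.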
# ELG1 repair inh: ELG1-dependent DNA repair inhibition | HEK293T ELG1-luciferase reporter, luminescence, 16 h; DNA damage induced by 5-fluorouridine | Potency, µM (series often up to 46.1 µM), for the others: at the top dose activity change, negative = inhibition, most hits filed as inhibitors | 330,000 compounds, 2.3% hits; further: potency means the concentration at half of the fitted maximal effect; on the % scale 0 is the no-effect control and ±100 the full control effect; nearly all actives have a fitted effect of over 55% in size
#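 Reporter activity after DNA damage by 5-fluorouridine is monitored. Compound-treated cells incubate 16 hr at 37 °C, then ONE-Glo is added for 30 min before luminescence reading.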
# Gal4-VP16 FLuc: Gal4-VP16 reporter inhibition counter-screen | Potency, µM (top dose mostly 53.6 µM), inactives show at the highest dose activity, negative = inhibition, actives largely listed as inhibitors | 310,000 compounds, 3.5% hits | Drosophila S2 Gal4-VP16 UAS-luciferase, luminescence, 20 h;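 further: Gal4-VP16 expression switched on by copper sulfate through the metallothionein promoter; potency means the concentration at half of the fitted maximal effect; on the % scale 0 is the no-effect control and ±100 the full control effect; nearly all actives have a fitted effect of over 50% in size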
# * marks the source's active call; other numbers are inactive results; ? = inconclusive; / = no result given; [ ] = dose if it differs, or a comment. A selection: hits, their analogues and other compounds. The true share with any hit is near 7.6%. Unless noted, the call rests on the fitted dose curve; in most records, active means well fitted curve in the direction sought with a large enough effect; inconclusive means small, poorly fitted or top-dose-only effect, or another doubt; inactive means no such curve, though single readings can be large; an effect the other way counts as inactive or inconclusive.
SMILES,BRCA1 expr act,Giardia killer,RORg inh,p53 reactivation,ELG1 repair inh,Gal4-VP16 FLuc
CC1CCN(C(=O)c2ccc3c(c2NCCO)C(=O)c2ccccc2C3=O)CC1,-3.8%,-26.6,-41.7%,-13.4%,?,-15.9%
Cc1cccc2c1NC(=O)/C2=C\C(=O)c1cccs1,-70.2%,3.8,7.08µM*,-13.0%,20.2%,?
CCOC(=O)CCCCC(=O)c1[nH]c(=O)[nH]c1CSc1nnc2c3cc(Br)ccc3n(C)c2n1,/,/,5.01µM*,1.2%,-6.3%,?
CNc1sc(C(=O)c2cccs2)c(N)c1-c1nc2ccccc2s1,36.0%,2.8,?,?,?,3.98µM*
O=C(NCCOc1ccc(Cl)cc1)c1cccc(S(=O)(=O)N2CCCC2)c1,1.1%,0.4,/,-10.6%,8.91µM*,/
C/C(=C(/CCO)SSC[C@@H]1CCCO1)N(C=O)Cc1cnc(C)nc1N,/,/,-16.4%[16.9 µM],/,/,-3.0%[17 µM]
Cc1ccccc1C(=O)N1CCN(c2ccc(NC(=O)c3cccnc3)cc2)CC1,0.3%,-3.4,17.0%,0.1%,?,7.4%[10 µM]
CCN(CC(=O)NC(C)C)C(=O)C(CCSC)NC(=O)c1cccc(C)c1 (configuration not stated),13.5%,28.1,5.9%,0.0%,-2.4%,7.2%
CCC(C(=O)NCCC1=CCCCC1)n1nc(C)c2c(C)n(-c3ccccc3)nc2c1=O (configuration not stated),-25.0%,5.3,4.47µM*,-3.3%,-3.9%,-9.3%
Cc1ccc(C)c(Oc2coc3cc(OCC(=O)Nc4ccccc4C(C)C)ccc3c2=O)c1,/,/,?,-8.1%,25.9µM*,-8.7%
OCCNCCCCSc1ccc(Cl)cc1,-20.9%,-7.6,-18.5%,3.9%,-1.7%,1.1%
CCc1ccc(S(=O)(=O)/N=C2\C=C(Nc3cccc(C(=O)O)c3)C(=O)c3ccccc32)cc1,-67.1%,3.4,11.2µM*,-7.8%,?,?
COc1ccc(NC(=S)Nc2ccc3nsnc3c2)cc1,9.5%,5.4,10µM*,?,-17.2%,5.62µM*
Cc1ccccc1N1CN(Cc2ccco2)CNC1=S,-6.8%,-2.6,10µM*,-3.7%,-3.8%,?
Cc1ccc(N2C(=O)C3C4C=CC(CNC(=S)Nc5cccc(Cl)c5)(O4)C3C2=O)cc1 (configuration not stated),-41.1%,1.0,?,20.7%,-26.7%,12.6µM*
S=c1[nH]nc(Cc2noc3ccccc23)n1-c1ccccc1,19.0%,-23.6,10µM*,-2.6%,?,-5.6%
Cc1ccc(NC(=O)Cc2ccc(Cl)cc2)cc1S(=O)(=O)N1CCCCCC1,-68.1%,9.3,/,4.8%,11.2µM*,/
Cc1ccc2nc(C)c(C(=O)N/N=C/c3cccs3)n2c1,-16.6%,0.4,11.2µM*,8.9%,-4.6%,-2.2%
O=C(Nc1ccc(N2CCOCC2)cc1)c1cc(-c2ccncc2)nc2ccccc12,14.3%,-19.5,4.7%,-4.6%,?,-0.9%
O=C1CSC(c2ccncc2)N1Cc1ccccc1 (configuration not stated),-14.1%,5.2,-0.9%,6.8%,1.6%,3.4%
COc1cccc(NC(=O)Nc2cc(C)on2)c1,53.9%,18.7,-16.3%[1.91 µM],13.7%,?,27.4%
CSc1ccc(/C=N/NC(=O)c2cccs2)cc1,?,-0.2,-36.6%,?,?,-2.2%
O=[N+]1C2=C(CCCC2)N([O-])C12CCCC2,-1.0%,9.5,-18.4%,1.9%,1.1%,2.7%
O=S(=O)(c1ccccc1OC(F)(F)F)N1CCN(c2ccnc3cc(Cl)ccc23)CC1,-39.7%,16.8,41.3%,-15.9%,20.6µM*,-15.0%
CCCC(=O)NC(=S)Nc1ccc(Cl)cn1,19.3%,-0.3,3.55µM*,15.3%,?,6.31µM*
SMILES,BRCA1 expr act,Giardia killer,RORg inh,p53 reactivation,ELG1 repair inh,Gal4-VP16 FLuc
Cc1csc(C(C#N)C(=O)c2cc3ccccc3o2)n1 (configuration not stated),?,?,10µM*,4.3%,?,-28.9%
COc1nc(C)ccc1-c1noc(-c2cccs2)n1,0.0%,3.0,1.78µM*,?,?,?
CCOC(=O)C1(C)CCN1C(=O)c1cccc(OC(F)(F)F)c1 (configuration not stated),17.7%,/,/,/,/,/
N#Cc1c(Cl)nc(N/N=C/c2ccccc2)c(Cl)c1Cl,-9.3%,-14.6,8.91µM*,?,7.5%,5.01µM*
O=C(c1ccccc1)c1cc2cc(Cl)ccc2[nH]1,10µM*,-4.8,13.4%,?,?,-3.4%
C/C(=C\C(=S)Nc1ccccc1)Nc1ccc2ccccc2c1,23.1%,2.4,5.62µM*,?,?,3.55µM*
Cn1ncc(Cl)c1C(=O)Nc1sc2c(c1C(N)=O)CCC2,-32.8%,-3.3,?,-2.2%,?,-13.0%
Cc1cc(Cl)ccc1NC(=S)NCc1cccs1,-11.8%,-5.7,3.98µM*,?,-19.4%,8.91µM*
COc1cc2c(cc1OC)CN(C(=O)CCN1C(=O)C3CCCCC3C1=O)CC2 (configuration not stated),57.8%,4.1,-12.2%,0.3%,-8.2%,14.6%
CCOC(=O)/C(=N\Nc1ncnc2ccccc12)c1ccc(OC)cc1,72.9%,6.6,7.08µM*,?,?,14.1µM*
CC(C)N(C(=O)[C@H]1C[C@H](CC(=O)NCCN2CCOCC2)C(=O)N2CCc3c([nH]c4ccc(Cl)cc34)[C@]12C)C(C)C,-26.0%,4.4,/,-3.8%,4.4%,/
CCOC(=O)c1ccc(N=Cc2nc(-c3ccccc3)oc2OC(C)=O)cc1,12.1%,20.7,0.8%,4.1%,?,23.2%
CC(C)CN1C(=O)c2ccc(C(=O)NCc3ccccn3)cc2C1=O,-3.3%,-11.0,7.2%,0.0%,-0.7%,6.9%
